Assay results: PubChem BioAssay AID624288 (National Center for Advancing Translational Sciences (NCATS), 2012)
Hit rate of the full screen: of about 340,000 compounds, about 1,400 (0.41%) were called active. Another 4% or so got no clear call; they are omitted. The entries come from a sample that favours actives as a whole. A number with no mark means an inactive call. Calls follow the shape of the full dose curve; cell line not stated here.

experiment: qHTS for Antagonists of gsp, the Etiologic Mutation Responsible for Fibrous Dysplasia/McCune-Albright Syndrome: qHTS; conditions: gsp-mutant cells, cAMP HTRF, 30 min; series mostly up to 76.9 µM; activity change, negative = inhibition: at the top concentration; also: nearly all actives have a fitted effect of over 65% in size
Source text: McCune-Albright syndrome (MAS) is a rare disease caused by somatic mutations in Gsgsp), a widely expressed protein central in signal transduction from G-coupled protein receptors (GPCRs). The disease symptoms are diverse, owing to the fact that the patients are mosaics with varying degrees of tissue involvement. Greater than 90% of the mutations in Gs in MAS occur at the R201 position and are equally divided between R201H and R201C. The R201 residue is central in the intrinsic GTPase activity of Gs and the H and C mutations lead to loss of, or impairment of, the GTPase activity. The intrinsic GTPase activity is necessary to terminate the interaction between Gs and adenylate cyclase, and to terminate the cAMP-mediated signaling of the given GPCR pathway. Thus, these activating mutations lead to ligand-independent activation of GPCR pathways. The tissue phenotype is determined by the role of Gs in the function of a given cell, and excess Gs/cAMP signaling in that cell. For example, pituitary somatotrophs overproduce growth hormone in a growth hormone releasing hormone-independent fashion, and gigantism/acromegaly ensues. Skeletal stem cells in the bone marrow behave as if they are under constant parathyroid hormone stimulation and fail to differentiate into osteoblasts and osteocytes, and proliferate as immature osteogenic cells and lead to the marrow fibrosis of fibrous dysplasia of bone. The goal of this project is to identify molecules with inhibitory activity at gsp mutations that will not only allow for in-depth study of the underlying molecular and cellular pathophysiology, but also serve as compounds from which drugs to treat FD/MAS can be developed NIH Chemical Genomics Center [NCGC] NIH Molecular Libraries Probe Centers Network [MLPCN] MLPCN Grant: IRP-FT-DE-2011-01 Assay Submitter (PI): Michael Collins, NIDCR
1.#Seed 2000 cells/well in 6 ul DMEM 10% FBS, 1% Pen/Strep, 0.5 mg/ml G418 2.#Incubate 16-24 hr at 37C, 5% CO2, 95% humidity 3.#Aspirate leaving 1 ul residual volume 4.#Dispense 5 ul/well DPBS + 1 mM CaCl2, 0.5 mM MgCl2, 0.05% BSA, 0.005% Tween 20 5.#Aspirate leaving 2 ul residual volume 6.#Dispense 23 nl/well compounds in DMSO 7.#Dispense 1 ul/well 300 uM Ro-20174 in DMEM 10% FBS 8.#Incubate 30 min at 37C, 5% CO2, 95% humidity 9.#Dispense 1.5 ul/well HTRF reagent: cAMP-d2 in lysis buffer 10.#Dispense 1.5 ul/well HTRF reagent: anti-cAMP antibody-K in lysis buffer 11.#Incubate 30 min at room temperature 12.#Detect HTRF signal using EnVision plate reader
% is scaled to controls: 0 for no effect and ±100 for the full control effect; potency is read from the fitted curve at half-maximal effect.

Row | SMILES | activity change, negative = inhibition [%] | Potency
1 | Cc1nc(N)nc(Cl)c1CCC1OCCO1 | 9 | –
2 | Cc1ccc(-c2csc(-c3c[nH]c4ccccc34)n2)cc1 | -14.8 | –
3 | O=c1c2ccccc2c(-c2ccc(F)cc2)nn1-c1ccc(C(F)(F)F)cc1 | -3.36 | –
4 | Cc1ccc(/C=C2/SC(=S)N(CCC(=O)NCCCN3CCOCC3)C2=O)cc1 | 3.12 | –
5 | CC(C)Cc1nnc(N)s1 | 5.9 | –
6 | COc1ccc(Nc2ccc3ccccc3c2)cc1 | 0.49 | –
7 | COc1ccccc1NC(=O)N(O)C1(C#N)CCCCC1 | 10.5 | –
8 | COc1ccc(-n2cnc3cc(NCc4ccco4)ccc32)cc1 | -16 | –
9 | CC(=O)Oc1ccc2c(c1)C(=O)c1ccccc1C2=O | -0.802 | –
10 | COc1ccc(N)c(C)c1 | -4.59 | –
11 | COc1ccc(-c2oc3ncn(Cc4ccco4)c(=N)c3c2-c2ccc(OC)cc2)cc1 | – | 50.1 µM (active)
12 | N#Cc1c(-c2ccccc2)nc(SCc2cccc(C(F)(F)F)c2)[nH]c1=O | – | 50.1 µM (active)
13 | NS(=O)(=O)c1cccc(NC(=O)CSc2nc3ccccc3n2-c2ccccc2)c1 | – | 28.2 µM (active)
14 | COc1ccc(NC(=O)C2=CC(c3ccc(OC)c(OC)c3)=NS(=O)(=O)N2C)cc1 | – | 39.8 µM (active)
15 | Cc1cc(C(=O)NC2CCCc3c2cnn3-c2cccc(C)c2C)c(C)o1 (configuration not stated) | -32.6 | –
16 | Cn1c2ccccc2c(=O)c2c(=O)n(Cc3ccco3)c(COc3ccccc3)nc21 | -3.84 | –
17 | O=C1/C(=C\c2ccc(O)cc2)CCC1CNc1ccc(Cl)cc1 (configuration not stated) | -3.99 | –
18 | COC(C[C@@H](O)C[C@H](O)[C@H](C)OCc1ccccc1)OC | – | 50.1 µM (active)
19 | COc1ccc(CNC(=O)COC(=O)c2ccc(C)c(S(=O)(=O)N3CCOCC3)c2)cc1OC | -4.89 | –
20 | CCn1c(=O)c(C(=O)NCc2ccc3c(c2)OCO3)c(O)c2ccccc21 | -3.59 | –
21 | CC(C)OCCCNc1ncnc2c1[nH]c1ccc(F)cc12 | – | 39.8 µM (active)
22 | NC(=O)C1(Nc2ccc([N+](=O)[O-])cc2)CCCC1 | 7.87 | –
23 | CCOC(=O)[C@H]1[C@H]2COc3ccc(Br)cc3[C@@H]2N2C(=O)CN(C)C(=O)[C@@]12C | 0.52 | –
24 | O=C(OCCOc1ccccc1F)c1cc(S(=O)(=O)N2CCOCC2)ccc1F | -15.2 | –
25 | FC(F)(F)c1ccc(-c2cccc3c2C2CC3CCN2Cc2ccccc2)cc1 (configuration not stated) | -6.66 | –
26 | Cc1c(CN2CC[C@@H](N3CCN(c4ccccn4)CC3)[C@H](O)C2)[nH]c2ccc(F)cc12 | 4.63 | –

Row | SMILES | activity change, negative = inhibition [%] | Potency
27 | CCOc1ccc2c(c1)C(c1ccc(C)cc1)=NNC(c1ccc(C)cc1)=N2 | -5.6 | –
28 | CCCCN(C(=O)c1cccc(N2C(=O)c3ccccc3C2=O)c1)c1c(N)n(CCCC)c(=O)[nH]c1=O | 5.59 | –
29 | COc1ccc(-c2nnc(SCC(=O)Nc3cccnc3Cl)n2C)cc1 | -1.39 | –
30 | CCN(CC)CCCN1C(=O)C(=O)/C(=C(/O)c2c(C)nc3ccccn23)C1c1ccc(C)o1 (configuration not stated) | 8.42 | –
31 | CC(=O)c1c(C)[nH]c(C(=O)COC(=O)c2cccs2)c1C | 2.97 | –
32 | O=C1CC(c2ccccc2)=NN1c1ccc([N+](=O)[O-])cc1 | – | 35.5 µM (active)
33 | COc1ccc(CCNC(=O)COc2cc(C)cc3oc(=O)c(C)c(C)c23)cc1OC | 4.24 | –
34 | CCCN(CC(=O)Nc1ccccc1C)C(=O)c1ccc(OCC(=O)N2CCOCC2)c(OCC)c1 | -2.96 | –
35 | COc1ccc2oc(N)nc2c1 | 7.22 | –
36 | O=C(Nc1nc2ccccc2s1)c1ccc2c(c1)OCO2 | -20.8 | –
37 | CC(=O)NCC(=O)NC1CCCc2c1cnn2-c1ccccc1F (configuration not stated) | 2.94 | –
38 | Cc1ccc(OCCNC(=O)c2cccc(S(=O)(=O)N3CCN(Cc4ccccc4)CC3)c2)cc1 | -9.83 | –
39 | CCOC(=O)c1ccc2[nH]c(C)c(CN3CCN(C)CC3)c(=O)c2c1 | 4.58 | –
40 | COc1ccc(CCC(=O)Nc2ccc(Cl)c(S(=O)(=O)N3CCOCC3)c2)cc1OC | -29.5 | –
41 | Cc1ccc(C(=O)OCC(=O)N2CCCCCC2)cc1S(=O)(=O)N1CCOCC1 | -6.68 | –
42 | CCOC(=O)N(Cc1ccccc1)C1CC1 | 12.5 | –
43 | Cc1ccc(Nc2c(O)nc[nH]c2=O)cc1C | -0.0318 | –
44 | O=C(NCC1(N2CCCCC2)CCCCC1)c1cccc(S(=O)(=O)Nc2ccccc2Cl)c1 | -6.06 | –
45 | Cc1ccc(CS(=O)(=O)c2ncc(Cl)c(C(=O)Nc3nnc(C)s3)n2)cc1 | – | 31.6 µM (active)
46 | COc1ccc(N2CCN(C(=O)CNC(=O)c3ccc(Br)o3)CC2)cc1 | 5.12 | –
47 | Cn1c(=O)[nH]c2c(c(C(=O)O)nn2C)c1=O | 12.5 | –
48 | CC(C)OCCCNC(=O)c1cc(Sc2ccc(F)cc2)nc2ccccc12 | 16 | –
49 | CC1CN(Cc2ccccc2)C(=S)NC1=O (configuration not stated) | 11.6 | –
50 | Cc1noc(C)c1NC(=O)Nc1ccc2c(c1)C(=O)N([C@H](C)CO)C[C@H](C)[C@@H](CN(C)S(=O)(=O)c1cn(C)cn1)O2 | 8.95 | –
51 | O=c1c(-c2ccc3c(c2)OCCO3)c(C(F)(F)F)oc2cc(O)cc(O)c12 | – | 39.8 µM (active)
52 | CC(=O)N1CCCc2cc(S(=O)(=O)N3CCCC(C(=O)N4CCN(c5cccc(Cl)c5)CC4)C3)ccc21 (configuration not stated) | – | 28.2 µM (active)
